Experimental data taken from PubChem BioAssay AID463187 (University of Pittsburgh Molecular Library Screening Center, 2010).
The campaign covered roughly 220,000 compounds. About 1,500 (0.68%) were called active. Only a selection was taken, and actives are over-represented in it overall. Unmarked numbers belong to inactive results.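 How the source made its calls: active means Hck-Nef kinase inhibition above about 50% (limit read from the data); inactive means inhibition below that limit.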

What follows are compounds tested against Tyrosine-protein kinase HCK (Homo sapiens) (UniProt P08631) (assay: Hck:Nef complex kinase activity blockers – biochemical, Z-Lyte FRET, 384-well, Hck-YEEI, primary screen (AID 463187;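 further: 0% = DMSO with Hck plus Nef and 100% = Hck alone without Nef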)). Conditions: Recombinant Hck-YEEI plus Nef, Z-Lyte FRET kinase assay; at 20 µM; active compounds read high.
Sequence of Tyrosine-protein kinase HCK (Homo sapiens) (P08631 whole entry, looked up): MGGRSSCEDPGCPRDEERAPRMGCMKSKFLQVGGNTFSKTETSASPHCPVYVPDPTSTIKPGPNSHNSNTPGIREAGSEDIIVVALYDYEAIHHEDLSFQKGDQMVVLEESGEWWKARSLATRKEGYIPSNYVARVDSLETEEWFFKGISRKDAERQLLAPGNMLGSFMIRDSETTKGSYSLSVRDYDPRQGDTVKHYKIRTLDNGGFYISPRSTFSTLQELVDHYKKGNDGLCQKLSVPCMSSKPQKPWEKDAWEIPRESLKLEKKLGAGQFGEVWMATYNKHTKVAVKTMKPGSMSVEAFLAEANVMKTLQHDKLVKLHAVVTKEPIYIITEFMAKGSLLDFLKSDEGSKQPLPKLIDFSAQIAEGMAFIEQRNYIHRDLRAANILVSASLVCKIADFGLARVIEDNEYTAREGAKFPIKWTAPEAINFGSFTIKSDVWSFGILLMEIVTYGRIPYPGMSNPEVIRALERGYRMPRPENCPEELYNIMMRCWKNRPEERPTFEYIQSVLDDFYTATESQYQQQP
In the case of `O=C1NC(=O)N(Cc2ccco2)C(=O)/C1=C\c1cccn1CCOc1ccccc1`, the inhibition is reported as 27.2%.
Compound `Cc1cccc(N2C(=O)NC(=O)/C(=C\c3cnn(-c4ccccc4)c3)C2=O)c1` has an inhibition of 5.24%.
`CC1=C(C(=O)Nc2ccccc2)S(=O)(=O)CCO1` was tested, and the inhibition was 26.8%.
`CCOC(=O)c1c(N)n(CCN2CCOCC2)c2nc3ccccc3nc12` gave an inhibition of -2.81%.
`COc1cc(Cn2c(N)c(C(=O)NCc3ccco3)c3nc4ccccc4nc32)cc(OC)c1OC` was tested, and the inhibition was 66.7% (active).
For `O=C1NC(=O)N(Cc2ccco2)C(=O)/C1=C\c1ccc(-c2ccc(F)cc2)o1`, the inhibition was 59.4% (active).
`O=C(Cn1c(=O)n(CC2CS2)c2ccccc21)N1CCCCC1` (stereo not given) gave an inhibition of -9.69%.
`Cc1cc(/C=C2/C(=O)NC(=O)N(Cc3ccco3)C2=O)c(C)n1-c1ccc(C(=O)O)cc1` was tested, and the inhibition was 49.2%.
For `O=C(N/N=C/c1c(O)n(Cc2ccccc2)c(=O)[nH]c1=O)c1ccccc1`, the inhibition was 1.83%.
Work on `CCOC(=O)c1c(N)n(Cc2ccccc2)c2nc3ccccc3nc12` yielded an inhibition of 9.2%.
For `COc1cccc(N2C(=O)NC(=O)/C(=C\c3ccc([N+](=O)[O-])s3)C2=O)c1`, the inhibition was 92.8% (active).
In the case of `Cc1cccc(NC(=O)OC2CN3CCC2CC3)c1` (stereo not given), the inhibition is reported as 13.5%.
In the case of `CSc1nc2ccc(C)cc2c(=O)n1-c1cccnc1`, the inhibition is reported as 4.59%.
`CNC(=O)O/N=C(\N)Cc1csc2ccccc12` showed an inhibition of 13.9%.
Work on `O=C1NC(=O)N(c2ccccc2)C(=O)/C1=C/c1ccc([N+](=O)[O-])s1` yielded an inhibition of 20.3%.
